High-throughput results deposited in PubChem BioAssay by several laboratories.
Shown are actives, neighbours in structure and some others; about 0.44% of the full set was active somewhere.
RmlC RmlD mix – RmlC/RmlD inhibition, mixture screen; 110,000 compounds, 0.39% hits; inhibition, % at 5.5 µM; RmlC/RmlD coupled enzyme inhibition, 384-well mixture HTS; AID 1532; in the data active means inhibition above about 30%, passing the limit was not always enough
YopH inh – inhibitors of Yersinia enterocolitica YopH tyrosine phosphatase; 140,000 compounds, 0.16% hits; inhibition, % (concentration not given with the values); fluorescence Ex485/Em525; in the data active means inhibition above about 50%
RmlCD fluor art – shows fluorescent artifact in RmlC/RmlD assay, dose-response counter-screen; 360 compounds, 96% hits; shares compounds with RmlC RmlD mix; calls only; RmlC/RmlD assay fluorescence artifact counter-screen; call rule not given here;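 further: compound alone with no enzyme and no substrates present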
Numbers without * were called inactive; i = inactive; . = no result shown; + = active, no number.

SMILES | RmlC RmlD mix | YopH inh | RmlCD fluor art
CCC(=O)Nc1ccc(Nc2nc(C)c([N+](=O)[O-])c(Nc3ccc(NC(=O)CC)cc3)n2)cc1 | . | -12 | .
COc1ccc(S(=O)(=O)N2CCN(CC(=O)Nc3ccc(C)c(F)c3)CC2)cc1 | -13 | -17 | .
COc1ccc(-c2nc(N)n(C(=O)c3ccccc3Cl)n2)cc1 | . | -17 | .
O=C(CSc1ncn[nH]1)Nc1ccc2c(c1)CCC2 | . | -20 | .
O=C(N/N=C/c1cccc(OCC(=O)N2CCCC2)c1)C(=O)Nc1ccccc1F | . | -29 | .
C=C(C)C1Cc2cc3ccc(=O)oc3cc2O1 (stereo not given) | . | -18 | .
CC(C(=O)N1CCc2ccccc21)N1CCc2ccccc2C1 (stereo not given) | -13 | -2 | .
COc1ccc(-c2cc3nc[nH]c(=O)c3s2)cc1 | 51* | -14 | +
CN(C(=O)c1ccncc1)c1nnc(-c2ccccn2)s1 | 108* | -43 | +
N#Cc1nc(-c2cccs2)oc1NCCCN1CCOCC1 | 67* | 51* | +
O=C(CN1CCCC1)N1CCCc2c1c(=O)oc1ccc(OCc3ccccc3)cc21 | -1 | -37 | .
COc1ccccc1-c1c(C)oc2c(CN3CCN(C)CC3)c(O)ccc2c1=O | 43* | -36 | +
CCOC(=O)C1=C(C)N(CCCC(=O)O)C(=O)NC1c1cccs1 (stereo not given) | 5 | . | .
CN(C(=O)c1ccno1)c1nnc(-c2ccccn2)s1 | + | -19 | +
O=C(O)c1ccc2c(c1)C(=O)N(c1ncccn1)C2=O | . | -3 | .
COc1ccc(-c2nc(C#N)c(NCCCN3CCOCC3)o2)cc1 | . | -26 | .
N#Cc1cn(Cc2ccccc2)c2ccccc12 | -13 | 0 | .
CCOc1ccc(-c2cc(C(=O)O)c3ccccc3n2)cc1 | 32* | -28 | +
N#Cc1nc(-c2cccs2)oc1NCC1CCCO1 (stereo not given) | 107* | 4 | +
CC1CN(c2oc(-c3cccs3)nc2C#N)CC(C)O1 (stereo not given) | 75* | -48 | +
Cc1ccc(NC2(c3nnnn3-c3c(C)cccc3C)CCCCC2)cc1 | . | 9 | .
COC(=O)c1cc(=O)nc2sc(-c3cccs3)nn12 | 39* | 15 | +
CN(C(=O)c1cccc(C#N)c1)c1nnc(C2CCOC2)s1 (stereo not given) | -7 | -31 | .
CN(C(=O)c1cccc(C#N)c1)c1nnc(-c2ccccn2)s1 | 36* | -29 | +
CCOc1ccc(S(=O)(=O)Nc2ccc(F)cc2)c(C)c1C | 6 | -27 | .
SMILES | RmlC RmlD mix | YopH inh | RmlCD fluor art
COC(=O)c1c(NC(=O)Cn2cnc([N+](=O)[O-])n2)sc2c1CCC(C)C2 (stereo not given) | . | -15 | .
CC(C)(C)[C@H]1C=C(C(=O)NCc2ccccc2)O[C@@H](OCCCCO)C1 | -14 | . | .
CN(C(=O)c1ccc(C#N)cc1)c1nnc(-c2ccccn2)s1 | 40* | 37 | i
O=C(O)CC(Cc1ccc(Cl)cc1)C(=O)NCc1ccccc1 (stereo not given) | . | -14 | .
CCCCN1CC[C@H]2C=CC[C@@H](C(=O)NCCc3ccccc3)[C@H]2C1=O | -1 | . | .
COCCNC(=O)COc1ccc(Br)cc1Cl | -9 | -13 | .
CN1CC(=O)N2[C@H](c3ccc4c(c3)OCO4)c3[nH]c4ccccc4c3C[C@@H]2C1=O | -10 | . | .
CCC(NC(=O)OC(C)(C)C)C(=O)Oc1cc(C)cc2oc(=O)c3c(c12)CCC3 (stereo not given) | -6 | 0 | .
COc1ccccc1-c1c(C)oc2c(CN3CCN(CCO)CC3)c(O)ccc2c1=O | . | -37 | i
C=CCn1c(SCC(=O)NCCOC)nnc1-c1cc2c(s1)CCC(CC)C2 (stereo not given) | . | -13 | .
Clc1ccc(CNc2nc(CN3CCOCC3)nc3scc(-c4ccccc4)c23)cc1 | . | -8 | .
N#Cc1c(C(F)(F)F)cc(C2CC2)[nH]c1=O | 40* | -17 | +
CCCCCCc1cc2cc(S(=O)(=O)c3ccc(F)cc3)c(=O)oc2cc1O | . | -4 | .
CS(=O)(=O)N1CC(C(=O)NC2CCCC2)Oc2ccc(Cl)cc21 (stereo not given) | -7 | -43 | .
C=C(C(=O)c1ccccc1)C(C)C(=C)C(=O)c1ccccc1 | . | 1 | .
CCOc1ccc(Br)cc1S(=O)(=O)Nc1ccc(Cl)c(S(=O)(=O)N(CC)c2ccccc2)c1 | . | -18 | .
CC1CCc2cc(F)ccc2N1C(=O)CSc1nnc2c(n1)[nH]c1ccc(F)cc12 (stereo not given) | 16 | -31 | .
COc1cccc(/C=N/n2nnc3c(cnn3-c3ccccc3)c2=O)c1 | . | -48 | .
C=CCn1c2ccccc2c2nnc(SC(CC)C(=O)Nc3sc4c(c3C#N)CCCC4)nc21 (stereo not given) | 19 | -20 | .
COc1ccc(-c2cc(C(F)(F)F)n3ncc(C(=O)NCC4CCCO4)c3n2)cc1 (stereo not given) | 36* | -23 | +
COc1cccc(/C=C/c2nc3c(cnn3-c3ccccc3)c(=O)[nH]2)c1 | . | . | +
CC(C)(O[C@@H]1O[C@H](CO)[C@@H](O)[C@H](O)[C@H]1O)[C@H]1Cc2cc3ccc(=O)oc3cc2O1 | 56* | -14 | +
